In all, about 33,000 sequences were measured (“E-score (-0.5 to 0.5)”: median about -0.041, highest 2% from about 0.37 on). What follows is part of a selection rich in the highest values, with near analogues and random picks from the rest.
target: T1, Ecm22 (UniProt Q05958); assay: PBM E-score (8-mer binding enrichment) (E-score (-0.5 to 0.5)); higher = stronger / more preferred TF binding; settings: protein concentration: 200 nM; construct: GST-full length
T1 sequence: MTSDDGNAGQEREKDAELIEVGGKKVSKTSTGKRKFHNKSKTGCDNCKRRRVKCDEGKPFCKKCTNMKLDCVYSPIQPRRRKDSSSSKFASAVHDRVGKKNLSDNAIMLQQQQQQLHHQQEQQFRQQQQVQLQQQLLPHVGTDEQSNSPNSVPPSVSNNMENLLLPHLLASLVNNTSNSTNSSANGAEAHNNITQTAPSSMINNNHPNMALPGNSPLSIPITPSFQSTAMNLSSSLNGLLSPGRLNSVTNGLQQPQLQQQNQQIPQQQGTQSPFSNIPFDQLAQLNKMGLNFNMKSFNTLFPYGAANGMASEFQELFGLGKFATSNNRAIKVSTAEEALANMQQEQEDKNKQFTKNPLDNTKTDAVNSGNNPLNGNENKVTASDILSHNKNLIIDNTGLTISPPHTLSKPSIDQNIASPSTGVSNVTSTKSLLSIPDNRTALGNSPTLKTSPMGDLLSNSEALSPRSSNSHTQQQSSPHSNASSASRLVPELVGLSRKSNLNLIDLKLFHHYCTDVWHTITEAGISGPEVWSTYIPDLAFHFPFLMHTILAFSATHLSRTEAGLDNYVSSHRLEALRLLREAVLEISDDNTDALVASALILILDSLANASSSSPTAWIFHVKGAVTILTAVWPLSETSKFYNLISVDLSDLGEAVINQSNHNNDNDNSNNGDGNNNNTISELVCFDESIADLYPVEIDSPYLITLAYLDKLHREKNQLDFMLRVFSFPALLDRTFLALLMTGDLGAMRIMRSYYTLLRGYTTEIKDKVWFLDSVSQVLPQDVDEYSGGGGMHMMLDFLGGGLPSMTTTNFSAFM
Method in brief: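 Each ungapped eight-base word and its reverse complement, pooled, received an E-score from the Universal PBM Analysis Suite. Underlying scans, normalised with masliner, recorded fluorescent anti-GST bound to GST-tagged yeast transcription factors. These were applied at about 100-200 nM to universal all-10-mer Agilent arrays double-stranded by primer extension.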

| Sequence | PBM E-score |
| --- | --- |
| AGCGAGTA | 0.363 |
| GCACGAGA | 0.127 |
| CGTAACGA | 0.338 |
| GCAGTAAA | -0.0139 |
| AATACGTC | 0.0846 |
| GGTATATA | 0.168 |
| CCGCGCGG | 0.263 |
| CATGCTCA | -0.229 |
| GTACGATA | 0.456 |
| GCCGTTCC | 0.444 |
| CACTCGGA | 0.198 |
| ACGTTCCC | 0.269 |
| AGAGGGGG | -0.0644 |
| CCTCGTTC | 0.474 |
| ACTCGTTG | 0.274 |
| TGCGTACA | 0.283 |
| CCCGTATA | 0.471 |
| AAGGAACC | 0.0815 |
| CGATACAA | 0.148 |
| CGCCGTAA | 0.26 |
| AAGCGTGT | -0.18 |
| GAGGTTGA | -0.0744 |
| AGCTCAGG | -0.211 |
| CACGAAAG | -0.0739 |
| ATCATCTC | 0.0439 |
| GAGGCGTA | 0.155 |
| CGTTCAAG | 0.335 |
| AGCTGTAT | -0.124 |
| AATATACT | -0.0273 |
| CGTTCAAA | 0.361 |

From the supplement of paper PMC3334620
